Drawing on PubChem BioAssay (NCI), this text covers growth for 8 compounds.

About 83,000 compounds went through this panel and 20% of them were active in at least one assay; those are over-represented in the sample as a whole.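 Values shown are percent growth following 48 h exposure of cells in 96-well plates to a single concentration of compound; below 10 was considered active.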 A number with no mark means an inactive call. Activity calls are given as the source filed them.

Common to all, as to experiment: NCI-60 one-dose screen, 48 h (100 = growth as untreated, 0 = no growth, -100 = all killed)
Common to all, as to details: 10 µM unless noted

In assay [1] the test system is DU-145 prostate.
In assay [2] the test system is K-562 leukemia.
Assay [3] has as its system MALME-3M melanoma.
The test system of assay [4] is MDA-MB-231 breast.
Assay [5] concerns RXF 393 renal.
For assay [6], the system named is SF-268 CNS.
The test system of assay [7] is SF-295 CNS.
Assay [8] relates to SF-539 CNS.
Assay [9] has as its system UACC-257 melanoma.
Assay [10] relates to M14 melanoma.
The subject of assay [11] is HCT-15 colon.
Assay [12] has as its system HT29 colon.
In assay [13] the test system is SNB-75 CNS.
Assay [14] has as its system SNB-19 CNS.
In assay [15] the test system is U251 CNS.
The test system of assay [16] is PC-3 prostate.
The subject of assay [17] is SK-MEL-5 melanoma.
Assay [18] concerns UACC-62 melanoma.
For assay [19], the system named is LOX IMVI melanoma.
The subject of assay [20] is SK-MEL-28 melanoma.

Take `Nc1ccc(Nc2ncnc3sc4c(c23)CCN(Cc2ccccc2)C4)cc1`: the growth in assay [1] is 106%; in assay [2], 96.7%; in [3] it was 103%; in assay [4], 86.6%; in [5], 91.2%; in [6] it was 101%. Moreover, the growth was 97.8% in assay [7]; 78.5% in assay [8]; 106% in assay [9]; 106% in assay [10]; 100% in assay [11]; 101% in [12]. The growth in assay [13] is 88.7%; in [14], 97.2%; in [15] it was 102%; in assay [16] it was 89.1%; in [17] it was 96.6%; in assay [18], 87.8%. The growth in assay [19] is 101%; in [20] it was 102%.
Take `COc1ccc2c(c1)c(-c1nc(N)nnc1-c1c[nH]c3ccccc13)cn2C`: the growth was 59.6% in assay [1]; 16.3% in assay [2]; 37.2% in [3]; 46.2% in [4]; 39.5% in assay [5]; 45.6% in [6]. Moreover, the growth in [7] was 23.7%; in assay [8] it was 25.2%; in [9], 67.4%; in assay [10], 29.8%; in assay [11], 22.9%; in assay [12] it was 14.5%. Moreover, the growth in assay [13] is -11.9% (active); in assay [14] it was 31.5%; in assay [15], 24.6%; in [16], 43.4%; in [17] it was 26%; in [18], 26.1%. In addition, the growth in assay [19] was 33.1%; in [20], 54.5%.
As for `NCCNC(=O)c1cccc(COc2ccccc2NC(=O)c2cc(Br)c(Br)[nH]2)c1`, the growth is 96.3% in assay [1]; -16.3% (active) in assay [2]; 98.9% in [3]; 91.4% in assay [4]; 93.4% in assay [5]; 61.9% in [6]. Also, the growth in assay [7] was 88.3%; in assay [8] it was 96.2%; in [9] it was 116%; in [10] it was 102%; in assay [11], 72.7%; in assay [12] it was 101%. The growth was 94.1% in [13]; 71.1% in [14]; 77.5% in assay [15]; 82.1% in [16]; 98.9% in assay [17]; 96.8% in assay [18]. The growth is -30.8% (active) in assay [19] and 102% in assay [20].
For the compound `N#Cc1nc(-c2ccccc2)oc1N1CCC(C2(C(F)(F)F)N=N2)CC1`, the growth is 103% in assay [1]; 90% in assay [2]; 102% in assay [3]; 93.8% in assay [4]; 99.4% in assay [5]; 101% in assay [6]. For the same compound, the growth was 101% in assay [7]; 99.2% in assay [8]; 102% in [9]; 102% in [10]; 102% in [11]; 102% in assay [12]. Also, the growth in assay [13] is 98.7%; in assay [14], 102%; in [15], 97.5%; in assay [16], 97%; in [17] it was 99.2%; in [18], 93.4%. Further, the growth in assay [19] was 97.1%; in assay [20], 119%.
For `O=C(/C=C/c1ccc(F)cc1)Nc1cccc2cccnc12`, the growth in assay [1] is 107%; in [2], 101%; in assay [3] it was 100%; in assay [4], 100%; in assay [5] it was 110%; in assay [6], 104%. For the same compound, the growth is 111% in assay [7]; 102% in assay [8]; 114% in assay [9]; 98.5% in assay [10]; 75.4% in [11]; 105% in assay [12]. Besides, the growth in [13] was 106%; in assay [14] it was 109%; in assay [15], 102%; in assay [16], 98.5%; in assay [17], 98.7%; in [18] it was 91.8%. Further, the growth in assay [19] was 121%; in [20], 109%.
With `NC(=O)c1c(NC(=O)c2ccc(C(F)(F)F)cc2)sc2c1CCC(=O)C2`, the growth in assay [1] was 59%; in assay [2], 7.94% (active); in assay [3], -22.4% (active); in assay [4], -14.5% (active); in [5], -5.39% (active); in assay [6], 13.2%. Moreover, the growth was 4.24% (active) in assay [7]; -74.3% (active) in assay [8]; -18% (active) in assay [9]; -22% (active) in assay [10]; -21.2% (active) in [11]; 0.0943% (active) in [12]. Besides, the growth in assay [13] was -7.54% (active); in [14] it was 16.3%; in [15], 7.99% (active); in assay [16], -6.96% (active); in [17], -27.2% (active); in assay [18], -24.9% (active). Moreover, the growth was -37.2% (active) in assay [19] and 4.03% (active) in assay [20].
As for `Cn1ncc2ncc(-c3ccc4ncc(C#N)c(N5CCc6cc(F)c(Cl)cc65)c4c3)cc21`, the growth in assay [1] is 30%; in assay [2], 39.7%; in assay [3], 39.5%; in assay [4], 26.7%; in assay [5], -17.4% (active); in assay [6], 49.7%. Further, the growth in assay [7] was 22.9%; in assay [8], 27.1%; in assay [9] it was 54.9%; in assay [10], 44.9%; in assay [11], 23.2%; in assay [12], 41.4%. Also, the growth is -1.84% (active) in assay [13]; 51.6% in assay [14]; 48.6% in assay [15]; 26% in [16]; 39.5% in [17]; 20.8% in [18]. The growth in assay [19] is 19.3%; in assay [20] it was 48.4%.
For `CCc1cc(OC(=O)N2CCN(CCC(C)(COC(C)(C)C)COC(C)(C)C)CC2)ccc1Nc1cc(-c2ccc(-n3cccn3)cc2)[nH]n1`, the growth in assay [1] is 84%; in assay [2], 52.1%; in assay [3], 89.7%; in assay [4], 83.5%; in assay [5], 41%; in assay [6], 73.8%. Besides, the growth is 85.1% in assay [7]; 88.8% in assay [8]; 92.9% in assay [9]; 97.6% in assay [10]; 65.9% in [11]; 47.3% in assay [12]. Also, the growth in assay [13] is 48.7%; in assay [14], 86.2%; in assay [15], 74.9%; in [16], 53.9%; in [17], 90.8%; in [18], 85.8%. Also, the growth is 104% in [19] and 96.6% in [20].
